# This is a sample that favours compounds with a hit; in the whole collection about 3.5% have one here.
# mHTT CaM bind: inhibitors of human mutant huntingtin-calmodulin interaction. inhibition, % at 15 µM. actives 3.6% (n = 190,000). AID 1671202. AlphaScreen His-mHTT/GST-CaM binding, luminescence. P42858;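 also: 0% = both proteins with DMSO and 100% = one protein alone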
# Pf apPOL block: Pf-apPOL DNA polymerase inhibition; inhibition, % at 10 µM; actives 0.25% (n = 210,000); AID 1794808; Recombinant Pf-apPOL, molecular beacon fluorescence, 1.5 h
# The depositor's hits bear a star; i = inactive; . = no result shown; ! = a repeat was not active. Rule as the data show it: active = inhibition above about 50%; inactive = the rest.
SMILES,mHTT CaM bind,Pf apPOL block
COc1ccc(C(=O)COc2ccc3c(c2)OC(=CC2=Cc4ccccc4OC2)C3=O)cc1OC,57.6*,-6.1
CSc1ccc(/C=C2\NC(=O)N(CC(=O)Nc3ccc(C)cc3)C2=O)cc1,3.0,-4.4
O=[N+]([O-])c1ccc(C=Nc2ccc(S(=O)(=O)Nc3nccs3)cc2)cc1,62.0*,1.4
O=c1c(-c2ccc(Br)cc2)coc2cc(O)cc(O)c12,52.0*,32.8
Cc1ccc(NC(=O)NCCC2CCN(C(=O)NC3CCCCC3)CC2)c(C)c1,-10.8,-3.4
CC1(C)CC(=O)C2=C(C1)N=C1c3ccccc3C(=O)C1C2c1cccc(Br)c1 (stereo not given),61.0*,-2.7
O=C(O)c1cc2c3c(c1)C1C=CCC1C(c1cccc([N+](=O)[O-])c1)N3CC1CC=CC21 (stereo not given),70.0*,4.3
COC(=O)Nc1nc(CC(=O)NCc2ccccc2Cl)cs1,-0.8,-6.0
O=C(NCCc1cscn1)C1CSCN1C(=O)c1cccc(Cl)c1 (stereo not given),0.4,-3.6
COc1ccc(N2CCN(Cc3ccc(F)cc3)C(C)C2=O)c(OC)c1 (stereo not given),17.4,-1.3
CCn1c2ccccc2c2nnc(SCC(=O)Nc3nc4ccc([N+](=O)[O-])cc4s3)nc21,1.0,-3.4
Cc1nc(C)c(-c2ccc(SCC(=O)c3ccc([N+](=O)[O-])cc3)nn2)s1,20.9,2.2
COc1ccc2nc(SCc3cccc([N+](=O)[O-])c3)nc(C)c2c1,-2.6,11.1
COc1ccc(NC(=O)CN(c2cccc([N+](=O)[O-])c2)S(C)(=O)=O)cc1Cl,12.5,64.7*
O=C1c2ccccc2C(=O)c2c1ccc(C(=O)N1CCN(c3ccccn3)CC1)c2NCCO,78.0*,-2.2
CCOc1ccccc1NC(=O)N1CCCCCC1c1ccc(C)s1 (stereo not given),-21.6,-3.0
CC1NC2(C(=O)N(C/C=C/c3ccccc3)c3ccccc32)C2C(=O)N(Cc3ccccc3)C(=O)C12 (stereo not given),52.0*,-12.4
Cc1ccc(C(=O)N2CCC(c3ccn4ncc(C(=O)N5CCCCC5)c4c3)CC2)cc1F,-4.6,-3.3
CC1(C)CC(=O)c2ccc(=O)[nH]c2C1,2.2,10.2
CCn1ccc2c(cc(C(=O)Nc3ccc(F)cc3)n2C)c1=O,-8.2,-16.9
C=CCOc1nc(OC)nc(N2CCCC2)n1,3.4,.
Cc1ccc(C(=O)NC2CCCCC2)c(C2CCN(C(=O)c3ccccc3)CC2)n1,13.7,-6.5
CCN(CC)Cc1c(O)ccc2c(=O)c(Oc3ccc(OC)cc3)c(C)oc12,-5.0,-4.8
Cc1nc2ncc(C(=O)O)c(=O)n2[nH]1,-0.4,.
Cc1ccc2c(c1)N/C(=C(/C=C(\Cl)[N+](=O)[O-])[N+](=O)[O-])O2,45.0,-3.6
SMILES,mHTT CaM bind,Pf apPOL block
O=C(NCc1ccccc1)c1ccccc1CN1C(=O)C2CCCN2C(=O)c2ccccc21 (stereo not given),-0.8,3.5
CCN(CC)C(=O)c1cc(-c2cccc(C)c2)on1,21.4,-5.6
Cn1nccc1-c1cccc(-c2noc(-c3cccs3)n2)c1,-15.1,0.3
COc1cc(C(=O)O/N=C2/C=C(C(C)C)C(=O)C=C2C)cc(OC)c1OC,i,-3.8
CCOc1ccc(C2NC(=O)c3c(sc4c3CCN(C)C4)N2)c(O)c1 (stereo not given),3.0,-5.4
COc1c(I)cc(Cl)c2cccnc12,.,-4.3
O=C1CC(C(=O)N2CCN(Cc3ccccc3)CC2)CN1CCc1c[nH]c2ccc(F)cc12 (stereo not given),55.1*,-3.4
CCNc1cc(N2CCC(CCC(=O)Nc3cc(C)ccc3OC)CC2)ncn1,54.9*,-3.5
O=C(Nc1nc2c(s1)CCC2)C1CCCN1S(=O)(=O)c1ccc(F)cc1 (stereo not given),2.9,-0.3
COc1cccc(OCC(O)CNC(C)(C)CO)c1 (stereo not given),-3.9,-0.6
CCN(CC)S(=O)(=O)N(CC(=O)NCc1ccccc1Cl)Cc1ccc(F)cc1,-10.0,-12.0
CCC(=O)NCc1csc(C2CCCN(C(=O)c3ccc(C(C)C)cc3)C2)n1 (stereo not given),8.2,0.1
Cc1cccc(NC(=O)N2CCC3(C2)Nc2cccnc2NC3=NCc2ccccc2)c1 (stereo not given),-0.7,-1.8
Cc1ccc(NC(=O)C2CN(S(C)(=O)=O)CC23CCCCC3)c(F)c1 (stereo not given),7.0,1.9
CCC(C)c1ccccc1NC(=O)Cc1ccccc1OC (stereo not given),-4.2,-7.5
Cc1ccc(CC(=O)N2CCc3c(c(COCc4ccccc4F)nn3C)C2)cc1,6.5,-8.5
O=C1C2=C(Nc3[nH]c(=O)[nH]c(=O)c3C2c2ccc(Cl)cc2)c2ccccc21 (stereo not given),67.0*!,-3.6
Cc1nnc(N2C(=O)C(O)=C(C(=O)c3cccs3)C2c2ccc(Cl)c(Cl)c2)s1 (stereo not given),92.0*,-4.1
COc1cc(-c2nocc2C#N)ccc1O,6.0,0.1
Cc1ccc(Cn2nc(C)c(NC(=O)c3noc4c3CCCCC4)c2C)cc1,15.3,-0.6
Cc1nc(-c2cn(C(C)C)c3ncccc23)sc1C(=O)Nc1ccc(F)cc1,100.3*,-8.0
NC(=O)CSc1cccc2cccnc12,82.8*,-2.8
COc1ccc(/C=C/C(=O)NCc2cccnc2)cc1S(=O)(=O)N1CCCCC1,-1.0,1.1
O=c1[nH]c2ccc(N=Cc3cc(Br)cc(Br)c3O)cc2[nH]1,61.0*,-8.2
O=C(c1csc(-c2ccncc2)n1)N1CCC(N2CCCCC2)CC1,-10.9,-2.0
SMILES,mHTT CaM bind,Pf apPOL block
O=C1S/C(=C\c2ccccc2)C(=O)N1CNc1ccccc1F,43.0,-8.7
CN(CC(=O)Nc1nc(-c2ccco2)cs1)c1nc2ccccc2s1,77.0*,16.3
CCc1ccc(NC(=O)CSc2nc3c(c(=O)n2-c2ccccc2)SCC3)cc1,15.0,2.1
NC(=O)c1cc2n(n1)C(C(F)(F)F)CC(c1ccc(Cl)c(Cl)c1)N2 (stereo not given),25.0,0.1
CC1CCCCN1c1nc(Cl)nc(N2CCCCC2C)n1 (stereo not given),100.0*,8.0
CCC1(CC)NC(=O)N(CC(=O)Nc2ccc(F)cc2F)C1=O,-3.2,-7.3
COc1cc(O)c(C(CCN2CCOCC2)c2ccc3c(c2)OCO3)c(OC)c1 (stereo not given),24.1,-6.6
CCc1ccc(C(c2ccc(CC)o2)c2cc3c(cc2[N+](=O)[O-])OCO3)o1,84.0*,-7.6
O=C(O)c1ccc(-c2nc3ccc(-c4ccc5nc(-c6ccc(C(=O)O)cc6)[nH]c5c4)cc3[nH]2)cc1,.,85.7*
Cc1ccc(-c2nc3ncccc3o2)cc1NC(=O)COc1ccc(Cl)cc1,1.0,90.8*
CCOc1cc(C2Nc3cc(C)c(C)cc3NC3=C2C(=O)CC(C)(C)C3)cc(Cl)c1O (stereo not given),53.0*,-6.3
CN(C)CC(O)Cn1c2ccc(Cl)cc2c2cc(Cl)ccc21 (stereo not given),60.1*,26.1
COc1ccc(S(=O)(=O)N=C2C=C(Br)C(=O)C(Br)=C2)cc1,46.0,-0.7
COc1cc(/C=C2\C(=O)ON=C2C)cc(Cl)c1OCc1cccc(F)c1,86.0*,0.0
Cc1ccc2c(c1)C1OCCC1C(c1ccncc1)N2 (stereo not given),-2.6,.
COc1ccc2c(c1)NC(C)(C)C=C2C,17.9,.
O=C(c1cccc2[nH]ccc12)N1CCC2(CC1)NC(=O)N(Cc1ccc(F)cc1)C2=O,7.1,-4.3
COc1cc(OC)cc(C(=O)N2CCC(c3noc(-c4ccccc4OC)n3)CC2)c1,8.1,-1.5

# High-throughput results: PubChem, University of Kansas High Throughput Screening Laboratory
